Screening results as filed in PubChem BioAssay.
Pf growth 48h = Primary qHTS for delayed death inhibitors of the malarial parasite plastid, 48 hour incubation; P. falciparum luciferase growth in erythrocytes, 48 h; AID 504832, 2011; Potency, µM (titrated, usually from 28.7 µM), without a hit: top-dose activity change, negative = inhibition, hits mostly inhibitors; 310,000 compounds, 5.9% hits; further: potency means the concentration at half of the fitted maximal effect
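Compounds are pin-transferred into medium, infected erythrocytes (2% hematocrit, 0.1% parasitemia final) are added, and plates sit one parasite generation at 37 C in 5% CO2. Detection reagent is then added and luminescence measured.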
HCV inh = qHTS Assay for Inhibitors of Hepatitis C Virus (HCV) | AID 651820, 2012 | Potency, µM (series often up to 41.8 µM), without a hit: top-dose activity change, negative = inhibition, actives largely listed as inhibitors | 340,000 compounds, 3.4% hits | Huh7.5.1 HCVcc-Cre infection, luciferase reporter, 44 h; further: potency means the concentration at half of the fitted maximal effect
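Infectious HCVcc-Cre (~0.5 moi) was added to cells just after compound, with cells seeded 4 h earlier at 1,000 per well. Luciferase activity after 44 h culture reported infection; substrate was incubated 15 min at room temperature before reading.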
HCMV antiviral = qHTS Assay for inhibitors of the human cytomegalovirus (HCMV) | 410,000 compounds, 4.5% hits | HFF cells, HCMV-luciferase reporter, 72 h; active compounds read low | activity change, negative = inhibition, % at 57.5 µM; in the data active means activity change below about -60%; inconclusive means no clear call, values can overlap the other calls; inactive means above about -39%
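Steps: HFFs plated, 16 h 37C; compounds added; HCMV-luciferase added to MOI 1 PFU/cell; 72 h 37C; OneGlo reagent, 5 min room temperature; luminescence read, normalized to controls.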
Pf growth 96h = Primary qHTS for delayed death inhibitors of the malarial parasite plastid, 96 hour incubation; 320,000 compounds, 6.9% hits; P. falciparum luciferase reporter growth, 96 h; Potency, µM (doses to about 28.7 µM), without a hit: top-dose activity change, negative = inhibition, hits mostly inhibitors; AID 504834, 2011; further: potency means the concentration at half of the fitted maximal effect
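Compounds incubated with erythrocytes infected by luciferase-expressing P. falciparum (2% hematocrit, 0.05% parasitemia final) for 96 hours, 37 C in 5% CO2. Growth inhibition scored as decreased luciferase luminescence.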
Numbers without * were called inactive; ? = inconclusive; · = no result shown; ! = not confirmed by another sample; [ ] = remark or other dose. An excerpt weighted towards active compounds, which were near 13% of everything screened. Unless noted, the call rests on the fitted dose curve; in most records, active means well fitted inhibition curve with a large enough effect; inconclusive means small, poorly fitted or top-dose-only effect, or another doubt; inactive means no such curve, though single readings can be large or run the other way. On the % scale 0 is the no-effect control and ±100 the full control effect.

SMILES	Pf growth 48h	HCV inh	HCMV antiviral	Pf growth 96h
CSc1cccc(CN2CCN(CCc3ccccc3)C(CCO)C2)c1 (stereo not drawn)	?	-20%	-32	214%
COC(/C(C)=C/C=C/C(C)=C/c1coc(C)n1)C(C)C1CC(O)C2(C)OC2C=CC(C)C2CC(CC(=O)O2)CC2OC2C(=O)O1 (stereo not drawn)	·	10%	-80*	·
Cc1ccccc1NS(=O)(=O)c1ccc(-c2ccc(=O)[nH]n2)o1	2%	5%	-36	13µM*
O=C(NC(=O)c1ccc(F)cc1F)Nc1ccc(Cl)cc1	5.2µM*	0%	30	165%
CC(C)C(=O)N1CCN(c2ccc(NC(=O)c3ccc([N+](=O)[O-])o3)cc2Cl)CC1	8%	10µM*	-100*	?
CCN(CC)S(=O)(=O)c1ccc2[nH]cc(C(=O)NCCc3ccc(OC)c(OC)c3)c(=O)c2c1	?	10%	-4	8.3µM*
O=C(c1ccco1)N1CCN(Cc2nnnn2CC2CCCO2)CC1 (stereo not drawn)	14%	4%	15	-18%
COc1cc(NC(=O)CCc2nnc3ccc(N4CCC(C)CC4)nn23)cc(OC)c1	-16%	-11%	-2	1.9µM*
COC(=O)[C@H]1[C@H](CO)[C@H]2Cn3c(ccc(Br)c3=O)[C@@H]1N2S(=O)(=O)c1cn(C)cn1	·	·	-10	·
O=C(CN1CCN(Cc2ccc(F)cc2)C1=O)NCc1ccc(F)cc1	·	·	9	·
CCN(CC)S(=O)(=O)c1ccc(N2CCOCC2)c(NS(=O)(=O)c2cccs2)c1	1%	7%	-20	20%
COc1ccccc1N1CCN(C(=O)c2c(-c3ccccc3)noc2C)CC1	-8%	?	26	?
O=C1CC(c2ccc(Cl)cc2)Sc2nc(-c3ccc(F)cc3)nn21 (stereo not drawn)	·	·	13	·
Cc1ccc(NC(=O)c2ccc3c(c2)N(CC(=O)N2CCCCC2)C(=O)C(C)(C)O3)cc1	?	5.6µM*	-20	?
COCCN1C(=O)N[C@@H](c2ccc(Br)cc2)C(C(=O)OC)=C1C	-22%	2%[8.37 µM]	·	?
COCCN1C=C2C(=O)C(C)(OC(=O)C3CCCC3)C(=O)C(c3ccccc3)=C2C=C1CCCC(=O)OC (stereo not drawn)	36%	13%	9	?
N=c1c(C(=O)NCc2ccccc2)cc2c(=O)n3ccccc3nc2n1Cc1ccco1	·	7.9µM*	26	0%
Cc1ccc(CSc2ncnc3c2cnn3Cc2ccccc2)cc1	-2%	9%	-38	·
COCCn1c(SCC(=O)Nc2cccc(C)c2)nnc1C(C)C	15%	-10%	23	0.17µM*
Cc1ccc(Cl)cc1NC(=O)Cn1c(=O)oc2cc(S(=O)(=O)N3CCCC3)ccc21	·	·	1	·
NC(N)=Nc1nc(-c2ccccc2)c2ccccc2n1	12µM*	-26%	-95*	-18%
COc1ccc(CCNC(=O)CN2C(=O)COc3ccc(S(=O)(=O)N4CCCC4)cc32)c(OC)c1	-29%	?	-63*!	9.3µM*
CC1CCN(c2ncnc3c2cnn3-c2ccc(F)cc2)CC1	·	·	81	·
CCN(CC)CCCC(C)Nc1nccc2c(Cl)cccc12 (stereo not drawn)	·	10µM*	-35	·
Cc1ccc(Cl)cc1NC(=O)COC(=O)C12CC3CC(CC(C3)C1)C2	3.7µM*	-19%	-19	7.4µM*
SMILES	Pf growth 48h	HCV inh	HCMV antiviral	Pf growth 96h
CCc1cccc(CC)c1NC(=S)NCCc1c(C)[nH]c2ccccc12	13µM*	?	-71*	13µM*
COc1ccc(N2CCN(C(=O)COC(=O)c3cc(S(=O)(=O)N(C)C)ccc3N3CCCC3)CC2)cc1	10µM*	4%	-4	?
COCCCN1C(=O)C(CC(=O)NC2CC2)CC(C(=O)N2CCOCC2)=C1C (stereo not drawn)	·	·	0	·
COc1cc(Nc2cc(C)nc3nc(C)nn23)cc(OC)c1OC	9.3µM*	6%	62	-19%
COc1ccc(N2CC(NC(=O)c3ccc4c(c3)OCO4)CC2=O)cc1 (stereo not drawn)	·	·	-16	·
CCCCCn1c(=O)[nH]c2cc(C(=O)NCCN3CCCCC3C)ccc2c1=O (stereo not drawn)	12µM*	?	·	?
COc1ccc(-c2nn(-c3ccccc3)cc2C(=O)NC(=S)NNC(=O)c2ccncc2)cc1	?	-22%	-92*	?
COc1cccc(CNC(=O)C2CCN(C(=O)N3CCOc4ccc(Cl)cc43)CC2)c1OC	·	·	-1	·
O=C(O)Cc1ccc(NC(=O)c2ccc(NC(=O)C3CC3)cc2)cc1	-19%	10%	-20	5.9µM*
CCOc1ccc(C2c3[nH]c4ccccc4c3CCN2C(=O)CCc2ccccc2)cc1 (stereo not drawn)	·	·	-84*	·
CCOC(=O)c1ccc(NC(=O)c2oc3ccc4c(c3c2C)C(=O)CC(C)(CC)O4)cc1 (stereo not drawn)	·	·	7	·
O=C(NCc1ccccc1)C1=C[C@@H](c2csc3ccccc23)C[C@@H](OCc2ccc(CO)cc2)O1	?	?	-98*	?
CCc1ccc(NC(=O)Cn2c(=O)n(CCC(C)C)c(=O)c3cccnc32)cc1	·	·	24	·
CCCCCCCCCCCC(=O)N(CCO)CCO	8%	·	·	4%
CCCCOC(=O)N1CCOCCOCCOCC1	32%	18%	9	11%
Cc1ccc(C(=O)O)cc1Nc1nc2ccccc2n2nnnc12	·	·	102	·
CCc1cccc(NC(=O)CCc2c(C)nc3c(-c4ccccc4)c(C)nn3c2C)c1	·	·	-5	·
CCOC(=O)c1cccc(NC(=O)C2=C(C)C(=O)OC23CCCCC3)c1	·	·	-37	·
O=C(CCN1C(=O)C2CCCCC2C1=O)Nc1nc(-c2ccc(F)c(F)c2)cs1 (stereo not drawn)	-3%	?	-10	-14%
CN(CCOc1ccc(Cl)cc1)c1ccc(S(=O)(=O)N2CCCCC2)cn1	-16%	14µM*	-11	-29%
Fc1ccc(Nc2nc(N/N=C/c3ccco3)nc(N3CCCCC3)n2)cc1	?	11µM*	?	-23%
Cn1c(=O)c2c(SCC(=O)N3CCOCC3)nc(CC(C)(C)C)nc2n(C)c1=O	5%	8%	·	-4%
Cc1ccc(C(=O)OCc2c(C)noc2C)cc1NC(=O)c1ccco1	-77%	-26%	9	10µM*
CCOc1ccc(Nc2c(S(=O)(=O)c3ccc(C)cc3)cnc3cc(OC)c(OC)cc23)cc1	·	·	-12	·
CCc1ccc(NC(=O)c2cc(=O)c3ccc(C)c(C)c3o2)cc1	·	·	6	·
SMILES	Pf growth 48h	HCV inh	HCMV antiviral	Pf growth 96h
CCOc1ccc(Cc2nnc(SCC(=O)Nc3ccccc3)n(N)c2=O)cc1	?	?	-18	?
COC(=O)c1cc2oc3ccccc3c2n1Cc1ccc(Cl)cc1	·	·	72	·
Cc1ccc(NC(=O)/C=C/c2ccc([N+](=O)[O-])s2)cc1	?	?	-96*	?
Cc1cccc(C(=O)Nc2nnc(S(=O)(=O)N3c4ccccc4CC3C)s2)c1 (stereo not drawn)	·	·	-2	·
COc1ccc(NC(=S)Nc2ccc3nsnc3c2)cc1	20%	?	-34	0.23µM*
Cc1cccc(-n2ncc3c2CCCC3NC(=O)c2ccc[n+]([O-])c2)c1C (stereo not drawn)	14%	13µM*	?	?
CCCNC(=O)c1oc2ccc3c(c2c1C)C(=O)CC(C)(C)O3	94%	10µM*	9	·
